From publication PMC12136788
Substitutions are numbered along the chain they refer to. The full ranking holds about 24,000 sequences; the median of “enrichment r” is about 0.99, and the highest 2% start at about 3.7. The entries come from a sample that favours the highest values as a whole.

T1: UNK ZnF1-3 (human, UniProt Q9C0B0 31-174)
T1 sequence: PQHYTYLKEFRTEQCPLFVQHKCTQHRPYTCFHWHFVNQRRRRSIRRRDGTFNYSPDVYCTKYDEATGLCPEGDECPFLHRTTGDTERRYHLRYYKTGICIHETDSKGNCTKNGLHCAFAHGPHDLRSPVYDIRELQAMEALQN

B1: chr2:27535424:27535425:-_ENSG00000115204_ENST00000380044|hu_mus|FALSE|FALSE (ssRNA)
RNA: GGGAGUUCUACAGUCCGACGAUCUUUGGCCCAAUUGUCCUGGGCUGACAUUCCAUUGAGUAUCCCGACCAGUGGGAGAAAGCAGCCUAGGAAACAUGGGGCAAAGCCCCCCUGAUCUAACAACAUCUUCUUCAGUGCAUGCACCAACAGAGGAUUGAGCAUCA
B2: chr2:17897474:17897475:-_ENSG00000163029_ENST00000351948|hu_mus|FALSE|FALSE (ssRNA)
RNA: GGGAGUUCUACAGUCCGACGAUCUAUUGCUUCCAGAAGAGCUGGAACAUGAGGACCAAAUCUUUUUAGUCGAUCAGUUUUACUAUCUUUCAGUUCUUUCAAUUGUCUCUGAUUAUAGUUGAGUGCAUGUCUCACUUCUAUAUCCAACAGAGGAUUGAGCAUCA
B3: 8890394_8891644_3383_CDS_ENSG00000134313_ENST00000427284|human|control|control (ssRNA)
RNA: GGGAGUUCUACAGUCCGACGAUCACCCUCAUGUAGAGGGAGCGGGGGGUACGCCAGUCCUCCAAUACUGAUCUGCUCUCUGGCAGCACGAACAUCUGCAAUAAUUUCCCGUAGUUUGGGAUCUAGGUUUACAGUGCAUGGCAACAACAGAGGAUUGAGCAUCA
B4: chr4:2840174:2840175:+_ENSG00000087266_ENST00000503393|hu_hu|motif|central (ssRNA)
RNA: GGGAGUUCUACAGUCCGACGAUCGAACUACGAUACAGCCAAACAAUGGAAGUUUUUAGCAAUGAACAUGCACAAACGGUACGGCGCACAGCAACAUGAAUAAAUCUCACAGACAUAAUAACGAGCCAAAGAAGCCAGCUGCCACAACAGAGGAUUGAGCAUCA
B5: chr17:56552419:56552420:-_ENSMUSG00000013236_ENSMUST00000086828|mus_mus|mus_mus_mus_hu_False|38_48 (ssRNA)
RNA: GGGAGUUCUACAGUCCGACGAUCAAAAAAUACACUAUUUAAAAAAAAUGAAAUGUCACGGGAUACAGUUACACUGAGAGUUUUAAAAAAAAAUAAGAAAAAAAAUGCAGCCCAGUGUCCCCAGGCUGCAGAGCGGGGAGGAGCCAACAGAGGAUUGAGCAUCA
B6: chr17:56552419:56552420:-_ENSMUSG00000013236_ENSMUST00000086828|mus_mus|mus_mus_mus_hu_False|28_38 (ssRNA)
RNA: B5 RNA with A88G, A92G, U93C, A94U, A95G, C107U, A108U, C112A, G114A, U115A
B7: chr17:56552419:56552420:-_ENSMUSG00000013236_ENSMUST00000086828|mus_mus|mus_mus_mus_hu_False|18_38 (ssRNA)
RNA: GGGAGUUCUACAGUCCGACGAUCAAAAAAUACACUAUUUAAAAAAAAUGAAAUGUCACGGGAUACAGUUACACUGAGAGUUUUAAAAGAAAGCUGGAAAAAAAAUGCAGCCCAGUGGCAGGCAGGGGCAGAGCGGGGAGGAGCCAACAGAGGAUUGAGCAUCA
B8: chr17:56552419:56552420:-_ENSMUSG00000013236_ENSMUST00000086828|mus_mus|mus_mus_mus_hu_False|8_38 (ssRNA)
RNA: GGGAGUUCUACAGUCCGACGAUCAAAAAAUACACUAUUUAAAAAAAAUGAAAUGUCACGGGAUACAGUUACACUGAGAGUUUUAAAAGAAAGCUGGAAAAAAAAUGCAGCCCAGUGUCCCCAGGCUGAGUGCGGAAGAGGAGCCAACAGAGGAUUGAGCAUCA
B9: chr2:61719535:61719536:-_ENSG00000082898_ENST00000401558|hu_mus|FALSE|FALSE (ssRNA)
RNA: GGGAGUUCUACAGUCCGACGAUCGUUUACUACUGUCUUCAAAAAUUUCCAGUGUGCUCUCAAAAAUCUUGGGUAUUGACCUACUAUGUACAUGAUAUUCGAUGCAAUAAUAGCUUUAUUAUCUUUGCCUCUUUUCUGCUCACACAACAGAGGAUUGAGCAUCA
B10: chr2:48026839:48026840:+_ENSG00000116062_ENST00000540021|hu_hu|hu_hu_hu_mus_False|38_78 (ssRNA)
RNA: GGGAGUUCUACAGUCCGACGAUCAUAGUGAGCCACUAGCGUCCUAAAUCUGGAACAAUGGCGAUCAUCCGAAAACUGGCCGAUGAAAAACUUGCCCAGUGAAGUAUCCACAAAGCAAACACCAUACACACGAGUGUGACCAGACAACAGAGGAUUGAGCAUCA
B11: chr1:180251914:180251915:+_ENSMUSG00000026500_ENSMUST00000027781|mus_hu|FALSE|FALSE (ssRNA)
RNA: GGGAGUUCUACAGUCCGACGAUCAGAUCCUAAUGAACCAUACAAUAUUGAAUGCCGGGCGCAGGGAGUAUUUUCAACAUCUAAAAAUCCUAGGAGCUUAAGGGACUUCCAAUAUGAUAAAUGUAACGACGUACAAGAUGCCUUCAACAGAGGAUUGAGCAUCA
B12: 106713800_106713920_1116_CDS_ENSMUSG00000018363_ENSMUST00000103067|mouse|control|control (ssRNA)
RNA: GGGAGUUCUACAGUCCGACGAUCCCUGCUCAUGUAAUUUCUAUGUCGCUGGGACCUGACUCUUCUCUCUGCUAGUCUGGGGUCUGAAGAAUGUCCACACGUUGCACCAUUUGUUCCAGUAAUUGGAGUAUUCUCAUCCACAAACAACAGAGGAUUGAGCAUCA
B13: chr17:56552419:56552420:-_ENSMUSG00000013236_ENSMUST00000086828|mus_mus|mus_mus_mus_hu_False|38_58 (ssRNA)
RNA: B5 RNA with G77C, G79C, U81A, A88G, A92G, U93C, A94U, A95G
B14: chr2:48035047:48035048:-_ENSG00000138081_ENST00000403359|hu_hu|motif|central (ssRNA)
RNA: GGGAGUUCUACAGUCCGACGAUCACAAAAUUGCAGCUUAUUUUCUUCACUUCUGUCCCUUCAAGUCUUUACACAGUAAUGCGGAAACACCCAGCUUUGAGAUCCUGAGUCAAUAUAUUGCCACUUUCUUUUUGGUAGCUUGAGCAACAGAGGAUUGAGCAUCA
B15: chr7:72441615:72441616:-_ENSMUSG00000030516_ENSMUST00000102592|mus_hu|FALSE|FALSE (ssRNA)
RNA: GGGAGUUCUACAGUCCGACGAUCAAAAUUUUCAAAUGCAUAGCCAGAAAGAACAGAAAACCACCACUGCCCCUUGUCAAAAAAAAAAAAAAAGAAAAGAAAAGAAAAGAAAAAAAUAUCCCCAAAUCACACCACUAUUUUCUUCAACAGAGGAUUGAGCAUCA
B16: 173052199_173052319_2237_3pUTR_ENSMUSG00000038400_ENSMUST00000036248|mouse|control|control (ssRNA)
RNA: GGGAGUUCUACAGUCCGACGAUCCUGUAUCCACCUGGCACCAAAUUCGGGGACUGCUUUGGCUUUGGGGAUGCACCUUGCCCCCAAACACUGAACCUUCAUAGUUUUUGUGUUUUAAAGAGGAAGAAAAAAAAAAAAACUAAGCAACAGAGGAUUGAGCAUCA
B17: 14336767_14358337_2061_CDS_ENSG00000038382_ENST00000344204|human|control|control (ssRNA)
RNA: GGGAGUUCUACAGUCCGACGAUCAUACACGUCGUCCAGCAGCUCCUUCUGCAGCUCCUCCAGCCACGUCCACAGCUCUUUCACAUGGGUGUGAAAGGACACUGACAUGUCCAGUAGGAUCUUUCGCUGCUCAACACGCCGAACCAACAGAGGAUUGAGCAUCA
B18: chr7:117185563:117185564:+_ENSMUSG00000066232_ENSMUST00000084731|mus_mus|FALSE|FALSE (ssRNA)
RNA: GGGAGUUCUACAGUCCGACGAUCGGGCUUCAGGUUCUUCCACGUAAGUGCAUGGGAAACUCCUUGAUUAAUAUAAUUUAAUGUCUGCUGUAAAACUCGAGGCGCCAUAUAUUGUUUUUCCUUGUACUGAUAUAACACUUUCAACAACAGAGGAUUGAGCAUCA
B19: chr2:71272186:71272187:+_ENSMUSG00000027018_ENSMUST00000028408|mus_mus|FALSE|FALSE (ssRNA)
RNA: GGGAGUUCUACAGUCCGACGAUCCUGUGCCUGUAUUGCCAUAUCUUCACUGAAUCCUUGCAGUAAUCUUUCCCGGGAGAAACUGGGCAAAAAUUGACAAAACUUCACAAGCACAAAGUCUCUUAGUUUCAAAUAGCUUCUGGACAACAGAGGAUUGAGCAUCA
B20: chr10:7433921:7433922:+_ENSMUSG00000040021_ENSMUST00000165952|mus_mus|motif|central (ssRNA)
RNA: GGGAGUUCUACAGUCCGACGAUCGCUUUGUGUAUGUUAGGCAAGUGCUCUACCACUGAGCCAUAUCCUUAGCCCCGGGAAAAUGUACUUUCUUAGUGAGUACAUACACGUAAAUUAAAAAAAAAAAUUACAAACUGAAAAUAACAACAGAGGAUUGAGCAUCA
B21: chr10:7433921:7433922:+_ENSMUSG00000040021_ENSMUST00000165952|mus_mus|FALSE|FALSE (ssRNA)
RNA: B20 RNA with G76U, G77A
B22: chr11:134117569:134117570:+_ENSG00000151502_ENST00000281187|hu_hu|motif|central (ssRNA)
RNA: GGGAGUUCUACAGUCCGACGAUCAGAAACAUGUAAACACUGCAGCUGCUUAAUUACAAGUUGCACUGCUUGAUUUAGUACCGGUGCACUCCCAGGUUUGGGGACCUUAAGAGAGGGGGACAGGAGCCUCCCCUCACUUUCACACAACAGAGGAUUGAGCAUCA

target: T1, UNK ZnF1-3; experiment: nsRBNS (natural sequence RNA bind-n-seq); RBNS binding buffer (assumed for nsRBNS): 25 mM Tris pH 7.5, 150 mM KCl, 3 mM MgCl2, 0.01% Triton X-100, 500 ug/ml BSA, 20 U/ml SUPERase-In, 4 C; UNK is unkempt and MSI1 is Musashi-1; names of the RNAs are library labels; protein concentration not given here; high values mean tight binding

Binder	binding signal [enrichment R]
B1	0.82
B2	0.468
B3	0.796
B4	2.12
B5	12.3
B6	5.83
B7	5.96
B8	6.02
B9	0.747
B10	1.33
B11	1.57
B12	0.982
B13	9.74
B14	0.585
B15	5.91
B16	2.34
B17	0.394
B18	1.59
B19	1.25
B20	5.64
B21	8.06
B22	0.758
